Compound activity: PubChem BioAssay, National Center for Advancing Translational Sciences (NCATS)
Sampled rows, rich in hits. Any-hit rate of the full collection: about 13%.
HCMV inh – qHTS Assay for inhibitors of the human cytomegalovirus (HCMV); HFF cells, HCMV-luciferase reporter, 72 h; active compounds read low; activity change, negative = inhibition, % at 57.5 µM; 4.5% of 410,000 active; AID 1259415, 2018; in the data active = activity change below about -60%; inconclusive = no clear call, values can overlap the other calls; inactive = above about -39%
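Inhibition of viral replication was scored as loss of reporter luminescence in HFFs infected with HCMV-luciferase (MOI 1 PFU/cell) for 72 h; compounds tested at 2 doses, normalized to buffer and Salinomycin controls.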
Pf growth 96h – Primary qHTS for delayed death inhibitors of the malarial parasite plastid, 96 hour incubation. P. falciparum luciferase reporter growth, 96 h. Potency, µM (titrated, usually from 28.7 µM), for the others: top-dose activity change, negative = inhibition, most hits filed as inhibitors. 6.9% of 320,000 active; note: potency is the fitted concentration of half-maximal effect
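Plates of compound plus infected erythrocytes (2% hematocrit, 0.05% parasitemia final) incubate 96 hours, 37 C, 5% CO2. Detection reagent added; reduced luminescence from the parasites' luciferase reporter flags inhibition.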
Pf growth 48h – Primary qHTS for delayed death inhibitors of the malarial parasite plastid, 48 hour incubation | 5.9% of 310,000 active | Potency, µM (series often up to 28.7 µM), for the others: top-dose activity change, negative = inhibition, most hits filed as inhibitors | P. falciparum luciferase growth in erythrocytes, 48 h; note: potency is the fitted concentration of half-maximal effect
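Erythrocytes infected with P. falciparum carrying an integrated firefly luciferase reporter (2% hematocrit, 0.1% parasitemia final) were exposed to compounds in RPMI 1640 with 0.5% Albumax at 37 C, 5% CO2. Growth inhibition was scored as reduced luminescence.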
HCV inhibitor – qHTS Assay for Inhibitors of Hepatitis C Virus (HCV); Huh7.5.1 HCVcc-Cre infection, luciferase reporter, 44 h; Potency, µM (highest dose often 41.8 µM), for inactives: top-dose activity change, negative = inhibition, actives largely listed as inhibitors; 3.4% of 340,000 active; AID 651820, 2012; note: potency is the fitted concentration of half-maximal effect
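HCVcc-Cre virus at an moi near 0.5 was added right after compound to cells cultured 4 h from seeding (1,000 cells/well). Luciferase activity was determined 44 h later, 15 min after substrate addition at RT.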
* hit, by the source's call; ? = inconclusive; / = no result shown. Unless noted, calls come from the whole dose curve; as a rule, active = well fitted inhibition curve with a large enough effect; inconclusive = small, poorly fitted or top-dose-only effect, or another doubt; inactive = no such curve, though single readings can be large or run the other way. % is set by controls: 0 for no effect and ±100 for the full control effect.

SMILES | HCMV inh | Pf growth 96h | Pf growth 48h | HCV inhibitor
Cc1ccc(CN(C(=O)Cn2nnc3ccccc32)C(C(=O)NCc2ccco2)c2ccc(C)o2)cc1 (configuration not stated) | -31 | ? | ? | ?
Cc1cc(C)c(C)c(S(=O)(=O)N2CCN(c3ncnc4ccccc34)CC2)c1C | ? | ? | 12µM* | 2.5µM*
Cc1cc(N/N=C/c2ccccc2[N+](=O)[O-])nc(-n2nc(C)cc2C)n1 | -99* | 0.66µM* | 0.93µM* | 2.5µM*
CCc1ccc(NC(=O)Cn2c(=O)n(CC3CCCO3)c(=O)c3cc(OC)c(OC)cc32)cc1 (configuration not stated) | 4 | / | / | /
COc1ccc(C(=O)/C=C/C(=O)N(CC(=O)NC2CCCCC2)Cc2ccc(F)cc2)c(O)c1 | -116* | 2.3µM* | 9.3µM* | ?
CCn1ccnc1CN1CCc2c([nH]c3ccccc23)C1C1CCCCC1 (configuration not stated) | 6 | -17% | ? | 9%
CCCOc1ccc(C(=O)Nc2c(C(=O)c3ccc(C)cc3)oc3ccccc23)cc1 | -15 | / | / | /
CCOC(=O)c1ccc(-c2c(C(=O)OCC)oc3cc(O)c(CC)cc3c2=O)o1 | -9 | ? | 10µM* | ?
CCOc1ccc(S(=O)(=O)N2CCN(CC)CC2)cc1NC(=O)c1ccccc1F | -84* | -32% | -4% | -15%
COCCn1c(N)c(N(Cc2ccccc2)C(=O)c2ccc3ccccc3c2)c(=O)[nH]c1=O | ? | ? | 10µM* | 4%
Cc1cc(C)c(S(=O)(=O)N2CCN(C(=O)c3cc4ccccc4oc3=O)CC2)c(C)c1 | -102* | ? | ? | ?
Cc1nc2sc(C(c3cccs3)N3CCN(c4cccc(Cl)c4)CC3)c(O)n2n1 (configuration not stated) | -62* | ? | -6% | -29%
Cc1ccc(OCc2cc(C(=O)NC3CCCCC3)no2)cn1 | 0 | 13µM* | 17% | ?
O=C(c1csc(Nc2cccc3ccccc23)n1)N1CCCC1 | 0 | ? | ? | -8%
O=C(CN1CCN(C2CCCCC2)CC1)c1ccc2cc[nH]c2c1 | 27 | 4.7µM* | / | 6%
CCCNC(=O)Cn1c(=O)oc2cc(S(=O)(=O)N3CCCC3)ccc21 | 28 | 14% | 18% | 12%
CCOC(=O)c1ccc(NC(=O)c2nc(S(=O)(=O)Cc3ccccc3)ncc2Cl)cc1 | -99* | 1% | 36% | 10µM*
COc1cccc(NC(=O)Cn2c(=O)n(CCCC(=O)NCc3ccc4c(c3)OCO4)c(=O)c3ccccc32)c1 | 18 | / | / | /
CCS(=O)(=O)N1CCC(C(=O)Nc2cc(C)ccc2O)CC1 | 43 | 12µM* | -6% | 10%
COc1ccc(NCc2cc3cc4c(cc3n(CC(=O)Nc3ccc(C)c(C)c3)c2=O)OCO4)cc1 | 1 | / | / | /
O=C(Nc1ccccc1N1CCN(C(=O)c2ccc(Cl)cc2)CC1)c1cc2ccccc2o1 | 28 | / | ? | 11%
O=C(/C=C/c1ccc2c(c1)OCO2)Nc1nc(-c2ccccc2)cs1 | ? | ? | ? | 6.3µM*
CN(C)CCCN1C(=O)C(=O)/C(=C(/O)c2ccccc2)C1c1ccccn1 (configuration not stated) | / | -18% | 2% | /
CCOC(=O)C1CCCN(C(=O)/C=C/c2ccc(Cl)cc2)C1 (configuration not stated) | -26 | -12% | 5% | -2%
O=C(Nc1cccc(C(F)(F)F)c1)c1cccnc1NCCO | 6 | 464% | 0% | 8%
SMILES | HCMV inh | Pf growth 96h | Pf growth 48h | HCV inhibitor
COc1ccccc1CC(NC(C)=O)C(=O)NC1CCN(C(=O)c2ccc([N+](=O)[O-])cc2)CC1 (configuration not stated) | 2 | 6.6µM* | 0% | 6%
CC(NS(=O)(=O)c1ccc(OCC(=O)Nc2cccc([N+](=O)[O-])c2)cc1)c1ccccc1 (configuration not stated) | -5 | -34% | 10µM* | ?
CCOc1ccc(/C=N/NC(=O)Cc2csc(Nc3cccc(C(F)(F)F)c3)n2)cc1 | ? | / | 9.3µM* | ?
O=C(NCCCN1CCN(c2ccccc2F)CC1)c1ccc2nc(N3CCCCC3)sc2c1 | 94 | / | / | /
Cc1ccc(C(C)C)c(OCC(=O)Nc2ccc(Cl)cn2)c1 | 17 | 21% | ? | ?
COC(=O)[C@@]12C[C@@H](CC(=O)N3CCOCC3)C(=O)N(Cc3ccco3)C1=CCC(C)(C)C2 | -19 | / | / | /
CCOC(=O)C1(CC2CC2)CCN(Cc2cnc(-c3ccc(OC)cc3)nc2)CC1 | -62* | ? | ? | ?
Cc1ccc(-c2cc(C(=O)Nc3nccs3)c3ccccc3n2)c(C)c1 | -87* | 1.3µM* | ? | 10µM*
COc1ccccc1NC(=O)N1CCc2[nH]c3ccc(Cl)cc3c2C1 | -18 | ? | ? | 11µM*
COc1ccc(NC(=O)CSc2nc(C)c3c(c2C#N)CCCC3)cc1 | ? | 32% | -9% | -29%
CCCC[C@H]1COCCS(=O)(=O)N1Cc1cccc([N+](=O)[O-])c1 | -100* | -19% | 1% | -5%
Cc1ccc(NC(=O)c2cc3ccccc3o2)cc1S(=O)(=O)N(C)C | 12 | / | 188% | 11µM*
Cc1ccc(NS(=O)(=O)c2ccccc2)c(NS(=O)(=O)c2ccccc2)c1 | -2 | / | / | 14%
O=C(CCCC(=O)c1ccccc1)Nc1ccc(O)cc1 | -9 | 10µM* | -15% | -11%
Cc1nnc(NC(=O)c2cc(S(=O)(=O)N3CCCCC3)ccc2Cl)s1 | 0 | ? | -17% | 11µM*
COc1cc2nc(CN(C)Cc3ccc(Cl)cc3)[nH]c(=O)c2cc1OC | -6 | ? | 0% | 17%
COc1cccc2c(=O)c(C/C=C(/C)Cl)c(C)[nH]c12 | -14 | / | 0.74µM* | -10%
CC1(C(=O)Nc2ccc3ccccc3c2)CCc2nc3ccccc3n21 (configuration not stated) | 22 | / | / | /
CN(C)S(=O)(=O)c1ccc2c(c1)N(CC(=O)N1CCC(C(N)=O)CC1)CCS2 | 6 | / | / | /
CCOC(=O)[C@H]1[C@H]2COc3ccc(Br)cc3[C@@H]2N2C(=O)CN(Cc3ccc(OC)cc3)C(=O)[C@@]12C | -10 | ? | 7.4µM* | ?
CC(C)CCNC(=O)C(c1ccco1)N(CC1CCCO1)C(=O)Cn1nnc2ccccc21 (configuration not stated) | -2 | -18% | -25% | -2%
Cc1ccc(S(=O)(=O)N[C@H]2CC[C@@]34CCCN3C(=O)CCC[C@H]4[C@H]2Cc2ccccc2)cc1 | -18 | / | / | /
COc1cc(CC(=O)Nc2nc(-c3ccccc3)c(C(C)=O)s2)cc(OC)c1OC | -21 | ? | ? | 13µM*
Cc1ccc(C(C)C)c(OCCCN(C)Cc2ccccc2)c1 | -27 | ? | 13µM* | -4%
Cc1ccc(C)c2[nH]c(=O)c(CN(Cc3ccco3)C(=O)Nc3ccccc3)cc12 | / | ? | 12µM* | ?
Oc1ccc(-c2csc(Nc3ccc4c(c3)OCO4)n2)c(O)c1 | 33 | / | / | ?
COc1ccc2c(C)cc(SCC(=O)N3CCOCC3)nc2c1 | 33 | 0.19µM* | 3% | -25%
